Assay outcomes from PubChem BioAssay.
An excerpt weighted towards active compounds, which were near 7.3% of everything screened.
FLuc modulator – counter-screen for miR-21 project: firefly luciferase inhibitors or activators. purified FLuc, Km substrates, luminescence inhibition. P08659. Potency, µM (doses to about 57.5 µM), for inactives: at the top dose activity change, negative = inhibition, actives largely listed as inhibitors. actives 6.9% (n = 360,000). AID 588342;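 also: plate controls were vehicle for no effect and reference inhibitor for full effect; nearly all actives have a fitted effect of over 55% in size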
Target sequence (P08659 whole entry, looked up): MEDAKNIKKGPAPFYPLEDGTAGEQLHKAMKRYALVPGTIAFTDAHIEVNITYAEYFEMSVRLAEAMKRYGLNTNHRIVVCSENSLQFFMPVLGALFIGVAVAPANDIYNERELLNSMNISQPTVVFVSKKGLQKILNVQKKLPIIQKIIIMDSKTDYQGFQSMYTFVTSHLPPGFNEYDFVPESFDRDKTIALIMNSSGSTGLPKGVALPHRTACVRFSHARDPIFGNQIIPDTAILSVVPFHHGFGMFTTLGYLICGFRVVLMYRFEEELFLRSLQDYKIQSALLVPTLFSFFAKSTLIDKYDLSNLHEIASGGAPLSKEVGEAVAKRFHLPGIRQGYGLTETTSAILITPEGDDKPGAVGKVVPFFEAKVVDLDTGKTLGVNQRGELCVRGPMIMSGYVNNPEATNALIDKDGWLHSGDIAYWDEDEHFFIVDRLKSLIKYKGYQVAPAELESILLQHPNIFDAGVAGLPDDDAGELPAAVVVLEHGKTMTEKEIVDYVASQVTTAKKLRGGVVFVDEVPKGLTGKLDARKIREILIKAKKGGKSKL
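Purified P. pyralis luciferase (10nM final) with 10uM D-luciferin and 10uM ATP (Km levels) in 50mM Tris acetate pH 7.5, 10mM Mg acetate, 0.01% Tween-20, 0.05% BSA; qHTS 6-point titration, ~60 µM downward; luminescence read.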
ELG1 genotoxic – inducers of genotoxicity in HEK293T ELG1-luciferase cells; HEK293T ELG1-luciferase reporter, luminescence, 16 h; Potency, µM (series often up to 46 µM), for the others: at the top dose activity change, positive = activation, hits mostly activators; actives 1.3% (n = 330,000); AID 504466; also: % of control where 0% means no effect; nearly all actives have a fitted effect of over 60% in size
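Reporter readout depends on ELG1 protein level, which increases with genetic stress. After 16 hr compound exposure at 37 °C, luciferase activity was quantified using ONE-Glo.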
Rab9 promoter act – Rab9 promoter activation | Potency, µM (doses to about 9.22 µM), inactives show at the top dose activation, negative = inhibition, actives largely listed as activators | actives 2.8% (n = 320,000) | Huh7 Rab9 promoter-luciferase reporter, luminescence, 24 h; also: % of control where 0% means no effect; nearly all actives have a fitted effect of over 60% in size
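Steps: seed 1500 Huh7 Rab9-luc cells per well, rest 2 h at 37 °C; add compound in DMSO; incubate 24 h; add luciferase reagent, 10 min ambient; read luminescence.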
SMN2 splice up – enhancers of SMN2 splice variant expression. HEK293 SMN2-luciferase splicing reporter, luminescence, 30-36 h. Potency, µM (titrated, usually from 46.1 µM), for inactives: at the highest dose activity change, positive = activation, hits mostly activators. actives 2.8% (n = 210,000); also: % of control where 0% means no effect; nearly all actives have a fitted effect of over 55% in size
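HEK293 cells carry an SMN2 minigene-luciferase reporter in which exon 7 inclusion puts luciferase in frame. Cells were seeded at 2000 cells/well, attached for 10-12 hours, then exposed to compounds for 30-36 hours at 37C before ONE-Glo luminescence.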
Luc counter – blocks Kinase-Glo luciferase, a counter-screen artifact | AID 1379 | actives 0.28% (n = 200,000) | Potency, µM (doses to about 38.3 µM), inactives show at the top dose activity change, negative = inhibition, actives largely listed as inhibitors | Kinase-Glo luciferase, ATP luminescence, 8 min; also: % is scaled to controls: 0 for no effect and ±100 for the full control effect; nearly all actives have a fitted effect of over 60% in size
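Compound is pinned into ATP-containing buffer (10 uM ATP, imidazole pH 7.2, 7 mM MgCl2). Kinase-Glo luciferase reagent is then added. Light output is recorded following an 8-min room-temperature incubation.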
NPC1 promoter act – activators of NPC1 promoter. Huh7 NPC1 promoter luciferase reporter, 24 h. Potency, µM (titrated, usually from 9.22 µM), for inactives: at the top dose activation, hits mostly activators. actives 2.4% (n = 320,000). AID 485313; also: % of control where 0% means no effect; nearly all actives have a fitted effect of over 60% in size
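Cells: Huh7 expressing luciferase under the NPC1 promoter, 1500/well. Seeded 2 h, compound added, incubated 24 h at 37 °C. Luciferase reagent, 10 min ambient, then luminescence.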
* marks the source's active call; other numbers are inactive results; ? = inconclusive; . = no result given; [ ] = another dose, or the depositor's remark. Calls follow the shape of the dose curve; as a rule, active = well fitted curve in the direction sought with a large enough effect; inconclusive = small, poorly fitted or top-dose-only effect, or another doubt; inactive = no such curve, though single readings can be large; an effect the other way counts as inactive or inconclusive. Potency is read from the fitted curve at half-maximal effect.

SMILES | FLuc modulator | ELG1 genotoxic | Rab9 promoter act | SMN2 splice up | Luc counter | NPC1 promoter act
CCC(=O)C1CCCN(C(=O)CCc2nnc(C3(c4ccc(Cl)cc4)CCC3)o2)C1 (centres undefined) | 13µM* | ? | ? | . | . | ?
O=C(COc1ccc(NC(=O)c2ccccc2)cc1)c1ccccc1 | 2.1µM* | 4% | 15% | . | . | ?
Cc1cccc(C(=O)N/N=C/c2ccc(OC3CSC3)cc2)c1 | 11µM* | 12% | 2% | -2% | -2% | 12%
Cc1csc(NC(=O)CSc2nnc(-c3ccoc3C)o2)n1 | -3% | 9% | ? | 11µM* | 3% | ?
O=C1c2ccccc2NC(c2ccco2)N1/N=C/c1ccco1 (centres undefined) | -5% | 13% | ? | ? | -3% | 22%
Nc1nc2sc3c(c2cc1C(=O)NCC(=O)O)CCCC3 | 0.95µM* | -3% | -16% | . | . | 0%
Cc1ccc(S(=O)(=O)N2CCOC23CCN(S(=O)(=O)c2cccs2)CC3)cc1 | 0% | 1% | -5% | . | . | 1%
CC(=O)Oc1ccc2c(=O)c(-c3nc4ccccc4s3)coc2c1 | 1.1µM* | ? | 1.3µM* | 13µM* | 10µM* | 1.3µM*
O=C(CCNC(=O)c1ccc(Br)cc1)NCC1CCCO1 (centres undefined) | 1% | -1% | -4% | . | . | -1%
COc1ccc(-c2cn3c(C)c(C(=O)Nc4cccc(C)n4)sc3n2)cc1 | 12µM* | -12% | 2% | ? | -2% | 0%
CC(=O)Nc1ccc(/C=N/N2C(C)CCCC2C)cc1 (centres undefined) | 1% | 7% | 16% | -29% | 5% | 11%
CCC(C)c1ccccc1NC(=O)Cc1coc2cc3c(cc12)CCC3 (centres undefined) | 3% | 4% | 1% | -30% | -1% | -4%
CS(=O)(=O)NN1C(=O)c2ccccc2NC1c1ccccc1 (centres undefined) | -3% | 0% | 1% | . | . | -10%
O=C(c1c(Cl)cccc1Cl)N1CCN(c2ccccn2)CC1 | 7% | -11% | -7% | ? | -3% | -8%
COc1ccccc1NC(=O)/C=C/c1cc([N+](=O)[O-])ccc1OC(F)F | -2% | 0% | -7% | . | . | 15%
O=C1[C@@H]2[C@H](Cc3ccc(O)cc3)N[C@]3(C(=O)Nc4ccccc43)[C@@H]2C(=O)N1c1ccc(F)cc1 | -4% | -4% | -6% | 2% | 1% | ?
O=c1cc(-c2ccc(O)c(O)c2)oc2ccc3ccccc3c12 | 2.4µM* | 1.5µM* | 17% | . | . | ?
Oc1ccc(O)cc1 | . | . | -42%[46.1 µM] | 9% | -3% | -32%[46.1 µM]
Cc1ccccc1CNC(=O)c1ccc(Cn2c(SCc3ccccc3)nc3cccnc32)cc1 | 2.7µM* | . | . | . | . | .
COc1ccc(OC)c(CN(CCN2CCOCC2)S(=O)(=O)c2ccc(NC(C)=O)cc2)c1 | 0% | 0% | -2% | . | . | -1%
C/C(=N/NS(=O)(=O)c1ccc(Br)cc1)c1ccc(NC(=O)c2ccc(C)o2)cc1 | 24µM* | -1% | 7% | 14% | -2% | 2%
Cc1ccc(-c2noc(CCC(=O)NCC3CCCO3)n2)cc1 (centres undefined) | -13% | -1% | 2% | -12% | -4% | -1%
CC(C)(C)c1ccc(COC(=O)Nc2ccc(F)cc2)cc1 | -18% | 7% | 8% | ? | 1% | 4%
O=C(Nc1ncc([N+](=O)[O-])s1)c1cccs1 | 8.5µM* | ? | 1µM* | . | . | 0.89µM*
Cc1[nH]c2ccccc2c1/C=N/Nc1ccccn1 | 24µM* | 0% | 14% | 2% | -2% | -7%
SMILES | FLuc modulator | ELG1 genotoxic | Rab9 promoter act | SMN2 splice up | Luc counter | NPC1 promoter act
O=C(CCCc1ccccc1)Nc1cccc([N+](=O)[O-])c1 | ? | ? | ? | . | . | 3.5µM*
CN1c2ccsc2/C(=N/Nc2ccccc2)CS1(=O)=O | ? | -2% | ? | 23% | -2% | 20%
Cc1ccccc1-c1noc(-c2cc3ccccc3oc2=O)n1 | 1.9µM* | . | . | . | . | .
O=C(CCN1CCOCC1)c1ccc2c(c1)OCCO2 | -4% | 5% | 5% | 25% | 0% | 1%
CCOC(=O)c1cccc(N/C=C/C(=O)c2ccc(OC)c(OC)c2)c1 | 11µM* | ? | 1.6µM* | 64% | 1% | 0.63µM*
NNc1nc2sc3c(c2c(=O)n1-c1ccccc1)CCCC3 | 12µM* | 5% | 1% | . | . | -6%
N#Cc1cnc2nc(SCc3ccccc3)nn2c1 | -17% | ? | ? | . | . | 1.4µM*
Cc1cccc(C)c1OCc1cc(C(=O)N2CCCCCCC2)no1 | ? | 4% | 23% | . | . | 15%
Nc1c(C(=O)Nc2ccc3c(c2)OCCO3)nnn1Cc1ccc(Br)cc1 | ? | ? | 1.1µM* | . | . | 1.6µM*
O=C(NCc1ccc(F)cc1)c1cc2ccccc2o1 | -12% | 4% | 9% | . | . | 5%
Cc1nn(C(=O)c2cc3sccc3[nH]2)c(C)c1C | 3µM* | 16% | ? | ? | 1% | ?
COC(=O)c1sccc1NC(=O)c1c(Cl)cccc1Cl | 2% | 2% | -3% | . | . | -3%
O=C(CSc1nnc(NC2CCCCC2)s1)Nc1ccc2c(c1)C(=O)c1ccccc1C2=O | ? | 6% | 2.8µM* | 11µM* | 0% | 3.5µM*
Cc1c(/C=N\NC(=O)c2cccc(F)c2)cnn1C | ? | 1% | 4% | 23% | -10% | -3%
Cc1ccc(S(=O)(=O)/N=C(/NC(=S)Nc2ccccc2)c2ccccc2)cc1 | 4.8µM* | ? | 2.8µM* | ? | 1% | 3.5µM*
COc1ccc2[nH]c(-c3cccc(F)c3)cc(=O)c2c1 | 15µM* | 13µM* | -6% | 11µM* | 0%[39.9 µM] | 22%
O=C(OCC(=O)c1ccccc1Br)c1ccncc1 | 11µM* | -7% | -3% | 4% | -7% | 0%
Cc1nc(NC(=O)c2ccccc2)sc1-c1csc(Nc2ccc(Cl)cc2)n1 | 8.5µM* | 1% | -6% | -29% | 0% | -5%
CCOC(=O)c1cnc2c(C)cccc2c1Nc1ccc(OC(C)C)cc1 | 5% | . | . | -8% | . | .
CC1CCN(c2nnc(N)s2)CC1 | 4.3µM* | ? | 1.3µM* | 2.5µM* | -5% | 2.2µM*
O=S(=O)(c1ccc(F)c(F)c1F)N1CCN(c2ncnc3sccc23)CC1 | . | -2% | . | . | . | .
CCCn1c(CNC(=O)c2cccs2)nc2ccccc21 | -2% | -6% | -9% | -7% | 20% | -1%
